# Experimental data from publication PMC7862700, “An all-to-all approach to the identification of sequence-specific readers for epigenetic DNA modifications on cytosine”.
# Assays:
# Experiment in all cases: DAPPL (digital affinity profiling via proximity ligation, sequencing); 10 mM Tris-HCl pH 7.5, 50 mM NaCl, 1 mM DTT, 4% glycerol, room temperature, 30 min; GST-TFs on glutathione beads, 16-mer random dsDNA library, 0.1% formaldehyde crosslink after washing; high values mean tight binding
# FEV = molecular target: T1, FEV (Homo sapiens, UniProt Q99581 1-238); conditions: protein: recombinant; tags: N-terminal GST; dsDNA, one strand shown
# T1 sequence: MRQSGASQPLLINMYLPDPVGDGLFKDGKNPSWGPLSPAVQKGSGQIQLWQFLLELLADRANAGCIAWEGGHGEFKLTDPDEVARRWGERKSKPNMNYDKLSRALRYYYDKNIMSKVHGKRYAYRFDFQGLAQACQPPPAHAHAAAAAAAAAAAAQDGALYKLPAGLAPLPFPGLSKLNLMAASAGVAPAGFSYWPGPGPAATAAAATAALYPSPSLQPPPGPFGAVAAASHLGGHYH
# Method in brief: (§1)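 Each value of binding signal is a hexamer's read frequency for a factor divided by the same hexamer's frequency in the tag-only sample. Barcoded, bead-captured GST fusions of human transcription factors made in yeast were pooled with that sample and incubated with 200 nmole of a random double-stranded 16-mer DNA library in Tris/NaCl/DTT/glycerol buffer at room temperature for 30 min. Washing, 0.1% formaldehyde crosslinking, proximity ligation, PCR and Illumina NextSeq500 sequencing followed.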
# ETV5 = ETV5 (Homo sapiens, UniProt P41161 1-510); conditions: protein: recombinant; tags: N-terminal GST; dsDNA, one strand shown
# Chain of ETV5 (P41161 whole entry): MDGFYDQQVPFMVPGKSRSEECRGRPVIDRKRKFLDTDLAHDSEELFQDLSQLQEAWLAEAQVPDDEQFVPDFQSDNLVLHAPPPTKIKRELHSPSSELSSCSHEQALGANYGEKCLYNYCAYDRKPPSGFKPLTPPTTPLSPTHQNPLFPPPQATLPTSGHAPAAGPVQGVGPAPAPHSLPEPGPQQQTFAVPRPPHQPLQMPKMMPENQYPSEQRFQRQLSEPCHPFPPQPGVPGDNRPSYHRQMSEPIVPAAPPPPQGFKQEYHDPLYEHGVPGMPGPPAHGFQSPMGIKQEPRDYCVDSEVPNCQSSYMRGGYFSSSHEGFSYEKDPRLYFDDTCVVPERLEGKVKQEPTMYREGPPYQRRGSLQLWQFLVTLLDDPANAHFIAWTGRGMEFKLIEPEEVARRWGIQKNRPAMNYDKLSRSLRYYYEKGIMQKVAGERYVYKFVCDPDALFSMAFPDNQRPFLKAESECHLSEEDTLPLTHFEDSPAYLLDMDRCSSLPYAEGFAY
# Method in brief: as §1
# HSF1 = HSF1 (Homo sapiens, UniProt Q00613 1-529); conditions: protein: recombinant; tags: N-terminal GST; chain copies: 3; dsDNA, one strand shown
# Chain of HSF1 (Q00613 whole entry): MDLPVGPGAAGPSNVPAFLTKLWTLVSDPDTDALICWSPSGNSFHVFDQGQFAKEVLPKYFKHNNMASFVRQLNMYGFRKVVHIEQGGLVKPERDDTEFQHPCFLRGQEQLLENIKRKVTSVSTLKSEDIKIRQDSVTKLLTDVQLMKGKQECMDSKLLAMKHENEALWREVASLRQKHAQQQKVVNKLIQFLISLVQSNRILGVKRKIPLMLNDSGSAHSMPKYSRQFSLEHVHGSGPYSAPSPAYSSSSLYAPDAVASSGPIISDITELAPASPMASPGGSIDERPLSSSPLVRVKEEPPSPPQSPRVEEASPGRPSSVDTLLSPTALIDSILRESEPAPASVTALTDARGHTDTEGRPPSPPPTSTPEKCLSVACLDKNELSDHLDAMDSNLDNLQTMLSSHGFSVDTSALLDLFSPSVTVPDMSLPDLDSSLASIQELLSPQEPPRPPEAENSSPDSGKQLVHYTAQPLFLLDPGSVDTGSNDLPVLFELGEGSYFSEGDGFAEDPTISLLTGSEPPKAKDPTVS
# Method in brief: as §1
# SPIC = molecular target: T2, SPIC (Homo sapiens, UniProt Q8N5J4 1-248); conditions: protein: recombinant; tags: N-terminal GST; dsDNA, one strand shown
# T2 sequence: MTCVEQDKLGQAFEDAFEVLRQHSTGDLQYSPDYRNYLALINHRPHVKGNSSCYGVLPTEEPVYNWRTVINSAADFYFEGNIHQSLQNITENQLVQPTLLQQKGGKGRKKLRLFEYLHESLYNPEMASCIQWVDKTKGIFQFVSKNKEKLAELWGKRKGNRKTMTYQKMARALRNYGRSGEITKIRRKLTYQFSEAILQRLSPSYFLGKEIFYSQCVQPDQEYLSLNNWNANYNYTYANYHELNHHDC
# Method in brief: as §1
# ELF4 = ELF4 (Homo sapiens, UniProt Q99607 1-663); conditions: protein: recombinant; tags: N-terminal GST; dsDNA, one strand shown
# Chain of ELF4 (Q99607 whole entry): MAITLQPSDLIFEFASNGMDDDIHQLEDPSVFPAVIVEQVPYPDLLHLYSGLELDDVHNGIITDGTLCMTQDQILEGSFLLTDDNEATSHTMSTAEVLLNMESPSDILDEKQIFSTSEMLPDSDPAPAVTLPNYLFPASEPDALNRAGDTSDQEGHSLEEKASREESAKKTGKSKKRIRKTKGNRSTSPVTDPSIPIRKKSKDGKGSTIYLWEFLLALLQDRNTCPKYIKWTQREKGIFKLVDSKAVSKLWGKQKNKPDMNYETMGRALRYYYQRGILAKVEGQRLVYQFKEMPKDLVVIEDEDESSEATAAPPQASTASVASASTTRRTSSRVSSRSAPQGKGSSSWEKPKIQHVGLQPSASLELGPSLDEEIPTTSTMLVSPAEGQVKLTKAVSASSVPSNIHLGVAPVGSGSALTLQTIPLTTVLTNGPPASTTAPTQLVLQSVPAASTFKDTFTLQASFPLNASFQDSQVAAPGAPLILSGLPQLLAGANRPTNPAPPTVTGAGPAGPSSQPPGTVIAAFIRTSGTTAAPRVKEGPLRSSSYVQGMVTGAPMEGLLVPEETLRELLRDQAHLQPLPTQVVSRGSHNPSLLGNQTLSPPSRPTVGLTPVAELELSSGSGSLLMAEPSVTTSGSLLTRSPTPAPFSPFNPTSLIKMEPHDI
# Method in brief: as §1
# ELK4 = molecular target: T3, ELK4 (Homo sapiens, UniProt P28324-2 1-405); conditions: protein: recombinant; tags: N-terminal GST; dsDNA, one strand shown
# T3 sequence: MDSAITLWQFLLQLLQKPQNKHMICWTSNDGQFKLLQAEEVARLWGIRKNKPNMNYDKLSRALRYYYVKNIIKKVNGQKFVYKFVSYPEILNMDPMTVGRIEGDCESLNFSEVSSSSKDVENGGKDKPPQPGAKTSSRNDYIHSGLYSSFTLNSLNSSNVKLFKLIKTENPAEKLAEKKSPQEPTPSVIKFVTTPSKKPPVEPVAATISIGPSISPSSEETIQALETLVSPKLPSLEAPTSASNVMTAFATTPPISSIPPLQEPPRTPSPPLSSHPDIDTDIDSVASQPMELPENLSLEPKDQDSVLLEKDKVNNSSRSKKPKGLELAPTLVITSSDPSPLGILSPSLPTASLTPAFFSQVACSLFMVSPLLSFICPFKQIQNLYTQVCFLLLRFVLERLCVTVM
# Method in brief: as §1
# ETV2 = molecular target: T4, ETV2 (Homo sapiens, UniProt O00321 1-342); conditions: protein: recombinant; tags: N-terminal GST; dsDNA, one strand shown
# T4 sequence: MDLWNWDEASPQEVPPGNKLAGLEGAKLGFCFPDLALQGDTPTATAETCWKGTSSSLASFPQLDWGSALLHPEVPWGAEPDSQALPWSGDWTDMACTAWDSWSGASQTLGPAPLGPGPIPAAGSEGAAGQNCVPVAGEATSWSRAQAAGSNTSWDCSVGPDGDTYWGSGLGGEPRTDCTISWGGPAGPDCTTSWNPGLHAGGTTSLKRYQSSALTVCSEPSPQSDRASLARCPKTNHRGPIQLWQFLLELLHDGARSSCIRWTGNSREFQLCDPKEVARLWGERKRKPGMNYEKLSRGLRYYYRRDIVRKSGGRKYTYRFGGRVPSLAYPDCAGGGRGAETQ
# Method in brief: as §1
# ELF3 = molecular target: T5, ELF3 (Homo sapiens, UniProt P78545 1-371); conditions: protein: recombinant; tags: N-terminal GST; dsDNA, one strand shown
# T5 sequence: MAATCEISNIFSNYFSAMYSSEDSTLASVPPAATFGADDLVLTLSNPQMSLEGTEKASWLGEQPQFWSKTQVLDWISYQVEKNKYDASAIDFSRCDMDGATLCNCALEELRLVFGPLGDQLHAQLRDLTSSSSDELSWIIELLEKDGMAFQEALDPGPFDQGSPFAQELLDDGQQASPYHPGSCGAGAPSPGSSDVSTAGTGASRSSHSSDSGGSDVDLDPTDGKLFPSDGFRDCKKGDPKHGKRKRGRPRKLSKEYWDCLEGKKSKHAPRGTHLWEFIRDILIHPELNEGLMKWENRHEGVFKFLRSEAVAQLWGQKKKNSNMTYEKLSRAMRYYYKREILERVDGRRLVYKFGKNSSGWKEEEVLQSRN
# Method in brief: as §1
# CRX = CRX (Homo sapiens, UniProt O43186 1-299); conditions: protein: recombinant; tags: N-terminal GST; dsDNA, one strand shown
# Chain of CRX (O43186 whole entry): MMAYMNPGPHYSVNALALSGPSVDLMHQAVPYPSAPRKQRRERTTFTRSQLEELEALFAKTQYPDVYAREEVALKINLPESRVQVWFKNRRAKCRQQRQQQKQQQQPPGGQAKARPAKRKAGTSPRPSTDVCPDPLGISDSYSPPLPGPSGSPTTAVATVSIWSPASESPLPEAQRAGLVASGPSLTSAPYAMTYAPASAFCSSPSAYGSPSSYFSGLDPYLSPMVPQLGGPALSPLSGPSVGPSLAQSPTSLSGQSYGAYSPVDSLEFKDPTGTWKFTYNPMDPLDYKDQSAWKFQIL
# Method in brief: as §1
# ETV1 = ETV1 (Homo sapiens, UniProt P50549 1-477); conditions: protein: recombinant; tags: N-terminal GST; dsDNA, one strand shown
# Chain of ETV1 (P50549 whole entry): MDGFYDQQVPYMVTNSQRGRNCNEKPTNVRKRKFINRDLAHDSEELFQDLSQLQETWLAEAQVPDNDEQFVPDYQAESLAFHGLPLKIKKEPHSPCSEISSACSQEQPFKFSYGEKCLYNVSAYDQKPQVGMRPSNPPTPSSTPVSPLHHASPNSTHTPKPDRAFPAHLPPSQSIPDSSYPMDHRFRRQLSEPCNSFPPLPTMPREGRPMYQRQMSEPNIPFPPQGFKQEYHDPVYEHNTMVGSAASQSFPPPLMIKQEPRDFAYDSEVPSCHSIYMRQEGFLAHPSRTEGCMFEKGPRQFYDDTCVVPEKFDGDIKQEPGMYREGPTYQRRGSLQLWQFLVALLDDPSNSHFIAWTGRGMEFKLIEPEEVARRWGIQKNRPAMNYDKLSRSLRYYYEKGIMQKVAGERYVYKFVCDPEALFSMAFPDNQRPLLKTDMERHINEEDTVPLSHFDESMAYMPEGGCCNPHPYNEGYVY
# Method in brief: as §1
# ERF = molecular target: T6, ERF (Homo sapiens, UniProt P50548 1-548); conditions: protein: recombinant; tags: N-terminal GST; dsDNA, one strand shown
# T6 sequence: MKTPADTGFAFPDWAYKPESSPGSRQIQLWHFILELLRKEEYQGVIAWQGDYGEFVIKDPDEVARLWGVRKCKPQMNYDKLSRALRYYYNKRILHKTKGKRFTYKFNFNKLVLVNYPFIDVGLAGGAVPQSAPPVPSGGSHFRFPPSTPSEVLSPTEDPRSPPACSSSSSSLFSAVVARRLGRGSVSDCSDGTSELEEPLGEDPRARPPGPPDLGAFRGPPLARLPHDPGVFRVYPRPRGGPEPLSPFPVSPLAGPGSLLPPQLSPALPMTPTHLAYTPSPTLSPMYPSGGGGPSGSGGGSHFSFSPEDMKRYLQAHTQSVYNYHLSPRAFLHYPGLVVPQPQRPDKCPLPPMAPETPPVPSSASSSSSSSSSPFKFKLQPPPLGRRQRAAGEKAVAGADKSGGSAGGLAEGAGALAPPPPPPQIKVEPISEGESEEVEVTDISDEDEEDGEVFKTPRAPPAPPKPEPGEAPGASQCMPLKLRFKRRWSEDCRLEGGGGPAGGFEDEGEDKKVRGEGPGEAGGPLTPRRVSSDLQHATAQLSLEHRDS
# Method in brief: as §1
# ETV3L = molecular target: T7, ETV3L (Homo sapiens, UniProt Q6ZN32 1-361); conditions: protein: recombinant; tags: N-terminal GST; dsDNA, one strand shown
# T7 sequence: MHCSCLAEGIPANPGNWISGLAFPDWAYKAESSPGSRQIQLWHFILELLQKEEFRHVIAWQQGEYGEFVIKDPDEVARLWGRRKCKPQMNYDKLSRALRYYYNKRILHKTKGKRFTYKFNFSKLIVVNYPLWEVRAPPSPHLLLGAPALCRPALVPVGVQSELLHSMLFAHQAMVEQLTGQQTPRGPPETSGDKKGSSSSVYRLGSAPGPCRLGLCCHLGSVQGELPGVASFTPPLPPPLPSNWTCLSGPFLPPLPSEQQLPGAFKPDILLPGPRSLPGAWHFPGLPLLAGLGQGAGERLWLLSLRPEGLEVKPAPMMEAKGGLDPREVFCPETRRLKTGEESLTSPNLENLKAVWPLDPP
# Method in brief: as §1
# ETS2 = molecular target: T8, ETS2 (Homo sapiens, UniProt P15036 1-469); conditions: protein: recombinant; tags: N-terminal GST; dsDNA, one strand shown
# T8 sequence: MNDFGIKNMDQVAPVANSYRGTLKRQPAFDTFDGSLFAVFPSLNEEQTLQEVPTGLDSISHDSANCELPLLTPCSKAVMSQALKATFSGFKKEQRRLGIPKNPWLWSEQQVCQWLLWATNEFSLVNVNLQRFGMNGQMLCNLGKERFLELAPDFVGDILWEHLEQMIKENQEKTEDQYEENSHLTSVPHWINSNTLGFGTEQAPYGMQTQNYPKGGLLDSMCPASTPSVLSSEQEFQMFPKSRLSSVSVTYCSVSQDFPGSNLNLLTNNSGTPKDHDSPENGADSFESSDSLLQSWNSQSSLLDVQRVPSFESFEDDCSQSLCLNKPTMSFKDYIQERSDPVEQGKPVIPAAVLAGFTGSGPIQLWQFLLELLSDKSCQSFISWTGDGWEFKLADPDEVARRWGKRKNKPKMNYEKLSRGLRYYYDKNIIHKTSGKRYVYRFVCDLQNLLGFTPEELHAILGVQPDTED
# Method in brief: as §1
# SPDEF = molecular target: T9, SPDEF (Homo sapiens, UniProt O95238 1-335); conditions: protein: recombinant; tags: N-terminal GST; dsDNA, one strand shown
# T9 sequence: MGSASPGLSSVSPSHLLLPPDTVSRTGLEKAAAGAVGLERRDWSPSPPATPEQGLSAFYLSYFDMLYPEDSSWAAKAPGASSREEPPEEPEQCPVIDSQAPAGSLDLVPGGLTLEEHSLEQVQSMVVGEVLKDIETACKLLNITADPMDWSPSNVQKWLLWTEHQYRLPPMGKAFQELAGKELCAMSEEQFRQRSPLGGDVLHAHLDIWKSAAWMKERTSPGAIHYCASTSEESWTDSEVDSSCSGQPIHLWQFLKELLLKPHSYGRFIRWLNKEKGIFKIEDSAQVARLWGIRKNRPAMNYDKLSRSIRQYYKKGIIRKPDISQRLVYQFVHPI
# Method in brief: as §1
# ETV7 = molecular target: T10, ETV7 (Homo sapiens, UniProt Q9Y603 1-341); conditions: protein: recombinant; tags: N-terminal GST; dsDNA, one strand shown
# T10 sequence: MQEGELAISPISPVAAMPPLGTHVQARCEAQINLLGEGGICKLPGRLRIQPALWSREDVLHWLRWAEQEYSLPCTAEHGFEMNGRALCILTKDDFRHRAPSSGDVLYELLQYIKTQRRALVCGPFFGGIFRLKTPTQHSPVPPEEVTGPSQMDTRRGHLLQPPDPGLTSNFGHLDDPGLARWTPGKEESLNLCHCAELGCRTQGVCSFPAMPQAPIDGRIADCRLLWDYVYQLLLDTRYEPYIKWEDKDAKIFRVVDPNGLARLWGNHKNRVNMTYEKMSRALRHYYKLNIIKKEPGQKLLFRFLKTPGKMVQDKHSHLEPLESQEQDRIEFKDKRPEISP
# Method in brief: as §1
# ELF5 = molecular target: T11, ELF5 (Homo sapiens, UniProt Q9UKW6-2 1-255); conditions: protein: recombinant; tags: N-terminal GST; dsDNA, one strand shown
# T11 sequence: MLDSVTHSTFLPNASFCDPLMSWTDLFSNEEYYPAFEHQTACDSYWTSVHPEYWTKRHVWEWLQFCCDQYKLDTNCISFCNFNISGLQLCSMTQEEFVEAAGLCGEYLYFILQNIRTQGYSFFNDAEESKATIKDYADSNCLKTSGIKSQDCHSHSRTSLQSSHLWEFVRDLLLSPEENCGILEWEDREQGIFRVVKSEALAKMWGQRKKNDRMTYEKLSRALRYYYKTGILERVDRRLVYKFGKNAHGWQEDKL
# Method in brief: as §1
# ETV3 = molecular target: T12, ETV3 (Homo sapiens, UniProt P41162-2 1-143); conditions: protein: recombinant; tags: N-terminal GST; dsDNA, one strand shown
# T12 sequence: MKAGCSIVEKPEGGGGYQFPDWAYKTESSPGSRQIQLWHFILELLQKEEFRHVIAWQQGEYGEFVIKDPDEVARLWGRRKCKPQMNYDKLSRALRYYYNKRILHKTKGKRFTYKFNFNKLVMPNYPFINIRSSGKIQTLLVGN
# Method in brief: as §1
# ETV6 = ETV6 (Homo sapiens, UniProt P41212 1-452); conditions: protein: recombinant; tags: N-terminal GST; dsDNA, one strand shown
# Chain of ETV6 (P41212 whole entry): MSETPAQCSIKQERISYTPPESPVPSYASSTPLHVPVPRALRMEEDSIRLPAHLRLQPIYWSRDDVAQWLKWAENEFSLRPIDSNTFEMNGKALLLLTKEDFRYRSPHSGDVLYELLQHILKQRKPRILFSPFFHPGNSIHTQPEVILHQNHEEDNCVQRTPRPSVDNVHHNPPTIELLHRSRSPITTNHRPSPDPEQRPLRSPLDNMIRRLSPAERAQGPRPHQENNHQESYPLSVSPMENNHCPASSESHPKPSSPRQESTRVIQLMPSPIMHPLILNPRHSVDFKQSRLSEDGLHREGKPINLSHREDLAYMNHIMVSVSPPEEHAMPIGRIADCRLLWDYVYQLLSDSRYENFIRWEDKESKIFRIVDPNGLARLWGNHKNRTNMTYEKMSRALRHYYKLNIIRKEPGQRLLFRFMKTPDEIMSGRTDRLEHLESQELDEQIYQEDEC
# Method in brief: as §1
sequence,measurement,setting,value
TTTTAC,binding signal,FEV,"1.37 fold enrichment (6-mer frequency, TF over GST control)"
same,binding signal,ETV5,"1.36 fold enrichment (6-mer frequency, TF over GST control)"
same,binding signal,HSF1,"1.37 fold enrichment (6-mer frequency, TF over GST control)"
same,binding signal,SPIC,"1.4 fold enrichment (6-mer frequency, TF over GST control)"
same,binding signal,ELF4,"1.37 fold enrichment (6-mer frequency, TF over GST control)"
same,binding signal,ELK4,"1.41 fold enrichment (6-mer frequency, TF over GST control)"
same,binding signal,ETV2,"1.37 fold enrichment (6-mer frequency, TF over GST control)"
same,binding signal,ELF3,"1.4 fold enrichment (6-mer frequency, TF over GST control)"
same,binding signal,CRX,"1.51 fold enrichment (6-mer frequency, TF over GST control)"
same,binding signal,ETV1,"1.46 fold enrichment (6-mer frequency, TF over GST control)"
same,binding signal,ERF,"1.3 fold enrichment (6-mer frequency, TF over GST control)"
same,binding signal,ETV3L,"1.32 fold enrichment (6-mer frequency, TF over GST control)"
same,binding signal,ETS2,"1.44 fold enrichment (6-mer frequency, TF over GST control)"
same,binding signal,SPDEF,"1.32 fold enrichment (6-mer frequency, TF over GST control)"
same,binding signal,ETV7,"1.52 fold enrichment (6-mer frequency, TF over GST control)"
same,binding signal,ELF5,"1.27 fold enrichment (6-mer frequency, TF over GST control)"
same,binding signal,ETV3,"1.45 fold enrichment (6-mer frequency, TF over GST control)"
same,binding signal,ETV6,"1.33 fold enrichment (6-mer frequency, TF over GST control)"
